From the OligoGym collection

molecular target: APLNR; assay: pooled miR-30 sensor sort-seq; sequence = guide strand; conditions: shRNA
Also: reference of the scale not given here.

Sequence | sensor-assay potency score (higher = more potent)
TGGATTTCTCGTGCATCTGTTC | -1.45
TGGAGCACTAATTATCTGCTGA | -0.596
TAACAGGTCAGCATGATGGTGA | 0.0238
TTCACTTTCATAGTCCTCCAAG | -0.567
TAGCAATGAAGATATCAGCTGA | 0.487
TTGACGAAGATGAGGTAGCTGC | -0.686
TTTGAGGACAGCTCTGGGCAGA | -0.516
TTATCTGCTGACACACAGCCCA | -0.574

molecular target: APOA1; assay: as above; conditions: shRNA

Sequence | sensor-assay potency score (higher = more potent)
TTGCAGCTCGTGCAGCTTCTGG | -1.14
TTGAGCACATCCACGTACACAG | -0.115
TTCTCTTGCAGCTCGTGCAGCT | -0.213
TTTAGCTGTTTTCCCAAGGCGG | -0.584
TTTGAGCACATCCACGTACACA | -1.01
TAGAGCTCCATCTCCTCCTGCC | 0.375
TCTTGCTGCCAGAAATGCCGAG | -0.701
AACTGGGACACATAGTCTCTGC | -0.955
TGGGACACATAGTCTCTGCCGC | -0.692
TCAGCTTCTCTTGCAGCTCGTG | -1.07
TTGGCCTTCTCGCTGAGCGTGC | -0.4
TAGCTGTTTTCCCAAGGCGGAG | -1.51
TTAGCTGTTTTCCCAAGGCGGA | -1.3
TTGGAGCTCTGCGCGCAGCGGC | -1.17
TACTCGGCCAGTCTGGCGCCGC | -0.96
TTCTTCTGGAAGTCGTCCAGGT | -0.431
TAGGTTTAGCTGTTTTCCCAAG | -1.2
TTAGGTTTAGCTGTTTTCCCAA | 0.243
TTGTCAAGGAGCTTTAGGTTTA | -0.808
TGTCTTTGAGCACATCCACGTA | -1.2
TCGCGCAGCTTGCTGAAGGTGG | -0.684

molecular target: APOA4; assay: as above; conditions: shRNA

Sequence | sensor-assay potency score (higher = more potent)
TTCTCCTTGAAGGTGCTGAAGA | -1.33
TTCTTCTTCATCTGGAAGGTCA | -0.417
TCTTCTGCAGGTCACCTGCGTA | -1.37
AAGTAGTCCCACATCACCGTGG | -0.243
TTGAGCTCCTCCACGTTCTGGT | 0.494
TCGGCGTTCTTCTTCATCTGGA | -0.527
TCGGAACTCCTCCACCTGCTGG | -1.28
TCGATCTTGGCCTTGAGCTCGT | -0.264
TTGAAGGTGCTGAAGAAGGAGT | -1.02
TGAAGTAGTCCCACATCACCGT | -0.0577
TTCTTCTGCAGGTCACCTGCGT | -0.176
